Screening data from PubChem BioAssay.
ARNT TACC3 PPI – disruptors of ARNT/TACC3 protein interaction, primary screen, biochemical, AlphaScreen, single concentration | Transforming acidic coiled-coil-containing protein 3 (Homo sapiens), Q9Y6A5 | AlphaScreen His-ARNT PAS-B/GST-TACC3 binding, luminescence; TACC3 fragment carries E629A point mutation | inhibition, % at 9.99 µM | actives 0.66% (n = 390,000);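 active means mean inhibition of replicates at least 50% and at least half of replicates each reaching 50%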
ALR inh – inhibitors of human ALR sulfhydryl oxidase, primary screen, biochemical, H2O2 detection, HRP-luminol luminescence, single point; FAD-linked sulfhydryl oxidase ALR (Homo sapiens), P55789; purified ALR, DTT oxidation; inhibition, % (test concentration not listed); actives 3.8% (n = 290,000); AID 485317, 2010;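 active means mean replicate inhibition above about 79%, with every replicate also reaching it, limit read from the data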
Target sequence (P55789 whole entry, looked up): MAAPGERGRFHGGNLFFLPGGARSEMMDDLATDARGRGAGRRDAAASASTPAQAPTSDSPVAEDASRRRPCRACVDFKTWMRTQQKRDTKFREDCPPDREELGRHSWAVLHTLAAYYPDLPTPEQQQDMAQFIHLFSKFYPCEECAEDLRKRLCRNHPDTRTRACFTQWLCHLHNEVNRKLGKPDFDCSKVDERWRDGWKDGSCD
ERp5 inh – inhibitors of ERp5-driven insulin aggregation, primary screen, biochemical, turbidity, absorbance 650 nm, single point | AID 651711, 2012 | 90 min | inhibition, % at 9.99 µM | actives 0.05% (n = 350,000) | Protein disulfide-isomerase A6 (Homo sapiens), Q15084;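 active means mean replicate inhibition above about 25%, with every replicate also reaching it, limit read from the data, passing the limit was not always enough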
PglD inh – C. jejuni PglD acetyltransferase inhibitors, primary screen, biochemical, DTNB colorimetric, single point; UDP-N-acetylbacillosamine N-acetyltransferase PglD (Campylobacter jejuni); purified PglD enzyme, DTNB colorimetric CoA detection; inhibition, % at 12.5 µM; actives 0.098% (n = 360,000); in the data active means inhibition above about 16%, passing the limit was not always enough
PDI turbidity – inhibitors of human PDI, primary screen, biochemical, turbidity, single point, plate reader; Protein disulfide-isomerase (Homo sapiens), P07237; PDI insulin aggregation turbidity, A650, 90 min; inhibition, % at 10 µM; actives 0.052% (n = 350,000);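 active means mean inhibition across replicates of 30% or more, whatever share of single replicates reach that level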
Target sequence (P07237 whole entry, looked up): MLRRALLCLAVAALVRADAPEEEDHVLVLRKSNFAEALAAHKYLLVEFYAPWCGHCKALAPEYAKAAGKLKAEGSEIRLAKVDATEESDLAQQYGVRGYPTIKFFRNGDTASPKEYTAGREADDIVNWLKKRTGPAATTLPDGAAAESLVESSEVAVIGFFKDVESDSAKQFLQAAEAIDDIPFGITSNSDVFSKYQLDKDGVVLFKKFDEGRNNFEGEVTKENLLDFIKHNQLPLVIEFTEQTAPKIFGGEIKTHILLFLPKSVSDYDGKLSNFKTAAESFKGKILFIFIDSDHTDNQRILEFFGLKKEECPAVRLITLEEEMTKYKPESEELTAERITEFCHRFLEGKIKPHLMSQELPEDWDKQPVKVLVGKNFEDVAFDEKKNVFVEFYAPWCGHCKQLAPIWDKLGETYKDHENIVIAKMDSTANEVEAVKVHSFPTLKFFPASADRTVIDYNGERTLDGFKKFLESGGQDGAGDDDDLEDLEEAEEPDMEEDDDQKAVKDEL
CendR NRP1 mod – modulators of CendR peptide binding to NRP-1, primary screen, biochemical, fluorescence polarization, uHTS; Neuropilin-1 (Homo sapiens), O14786; FAM-RPARPAR peptide binding to NRP-1; inhibition, % at 25 µM; actives 0.85% (n = 360,000); AID 602438, 2012;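 active means inhibition or corrected inhibition above about 18%, plus a signal ratio from 0.5 to 1.5, limit read from the data, passing the limit was not always enough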
Large screens that a line does not name were inactive. Shown is part of a subset that was picked to be rich in hits.

N#Cc1cccc(-c2ccc3c(c2)[C@H]2[C@H](CCN2Cc2ccncc2)[C@H](CO)N3)c1	ARNT TACC3 PPI 14 (no result: ALR inh, PDI turbidity, CendR NRP1 mod)
CC1=C(C(=O)Nc2ccccc2)C(c2ccco2)NC(=O)N1 (stereo unspecified)	none (no result: ALR inh, ERp5 inh)
Oc1cccc(/C=N/N2CCCCC2)c1O	ALR inh 99
CCOCC(=O)Nc1nc2ccccc2s1	ALR inh 86 (no result: ERp5 inh)
COc1ccc(CCNc2nc3ccccc3n3nnnc23)cc1OC	none (no result: ALR inh)
C=CCNC(=S)NNC(=O)c1cccn(Cc2ccc(Cl)cc2)c1=O	ARNT TACC3 PPI 52
CCN(CC)S(=O)(=O)c1ccc(N=Nc2cc(C)cc(Br)c2O)cc1	none
O=C(O)C1Nc2c(O)cccc2C2C=CCC12 (stereo unspecified)	ARNT TACC3 PPI 75 (no result: PglD inh)
Cc1cccc(N2C(=O)C(O)=C(C(=O)c3cccs3)C2c2ccc(F)cc2)n1 (stereo unspecified)	none (no result: ARNT TACC3 PPI)
COC(=O)c1ccccc1NC(=S)NC(=O)c1ccc2c(c1)OCO2	ALR inh 98.1 (no result: ARNT TACC3 PPI)
Cc1ccc(S(=O)(=O)N(C)C[C@H]2Oc3ccc(NS(=O)(=O)c4c(C)noc4C)cc3CC(=O)N([C@H](C)CO)C[C@H]2C)cc1	none (no result: ALR inh, PDI turbidity, CendR NRP1 mod)
COc1cccc(N2C(=O)C3CCCN3C2c2ccc(Cl)cc2)c1 (stereo unspecified)	none (no result: PDI turbidity)
C[C@H](CO)N1C[C@H](C)[C@H](CN(C)C(=O)c2ccncc2)OCCCC[C@H](C)Oc2ccc(NC(=O)CCC(F)(F)F)cc2C1=O	none (no result: ALR inh, ERp5 inh, PDI turbidity, CendR NRP1 mod)
O=C(O)COc1ccccc1/C=N/NC(=O)c1cc(-c2ccc(F)cc2)nc2ccccc12	ARNT TACC3 PPI 47
O=C(NCC[C@@H]1CC[C@@H](NS(=O)(=O)c2cccc(F)c2)[C@@H](CO)O1)C1CCOCC1	none (no result: ALR inh, PDI turbidity, CendR NRP1 mod)
CN=c1scc(-c2ccccc2F)n1/N=C(\C)c1cccnc1	ARNT TACC3 PPI 40, ALR inh 94 (no result: PglD inh)
COc1cc(/C=C/c2nc3ccccc3s2)cc(OC)c1O	ALR inh 95 (no result: PglD inh)
COc1ccc(/C=N/NC(=O)c2[nH]c3ccc(C)cc3c2-c2ccccc2)c(C(=O)O)c1OC	ALR inh 99
O=C(CSS(=O)(=O)O)N1CCN(C(=O)c2ccoc2)CC1	ALR inh 98 (no result: PglD inh)
Cc1ccc(N/N=C2\CCS(=O)(=O)c3sccc32)cc1	ALR inh 99 (no result: PglD inh)
O=C1COc2ccc(C(=O)COC(=O)COc3ccccc3[N+](=O)[O-])cc2N1	CendR NRP1 mod 25
COc1ccc(C(=O)N/N=C(\C)c2ccc3c(c2)C2C=CCC2C(c2ccccc2)N3)cc1 (stereo unspecified)	none (no result: ERp5 inh, PglD inh)
C[C@H]1CN([C@@H](C)CO)C(=O)Cc2cc(NC(=O)CCN3CCOCC3)ccc2O[C@H]1CN(C)Cc1ccc(-c2ccccc2)cc1	none (no result: ARNT TACC3 PPI, ALR inh, PglD inh, PDI turbidity, CendR NRP1 mod)
O=c1oc2ccccc2cc1-c1ccc(O)cc1O	ALR inh 99 (no result: ERp5 inh, PglD inh)
COc1ccc(/C=N\NC(=S)SCN2C(=O)C3CCC(C)(C2=O)C3(C)C)cc1 (stereo unspecified)	none (no result: ERp5 inh)
C[C@H]1CN([C@@H](C)CO)C(=O)c2cc(NC(=O)CCC(F)(F)F)ccc2O[C@@H]1CN(C)Cc1ccc(Cl)c(Cl)c1	none (no result: ALR inh, PDI turbidity, CendR NRP1 mod)
O=C(O)CC(SCC(=O)Nc1ccccc1)C(=O)O (stereo unspecified)	none (no result: PglD inh)
NC(=O)c1ccc(NC(=O)C2CCCO2)cc1 (stereo unspecified)	none (no result: ERp5 inh)
COc1cc([N+](=O)[O-])cc(/C=N/NC(=O)c2cc(-c3ccccc3)nc3ccccc23)c1O	none
CN(C)S(=O)(=O)c1cccc(NC(=S)N/N=C/c2cc(Br)ccc2O)c1	ARNT TACC3 PPI 62 (no result: ALR inh)
COc1cccc(NC(=S)NNC(=O)CCn2cc([N+](=O)[O-])cn2)c1	ALR inh 83.2 (no result: ARNT TACC3 PPI, PglD inh)
CC(C)c1ccc(/C=C2\CC/C(=C\C=N\N(C)C)C2=O)cc1	ALR inh 96 (no result: ERp5 inh)
Fc1cnc(N2CCOCC2)nc1N1CCc2ccccc21	none (no result: ERp5 inh)
Nc1cccc(CCc2ccncc2)c1	ALR inh 90.2
O=C(C[C@@H]1C/C=C\CC[C@H](Cc2ccc(F)cc2)C(=O)OC[C@@H]2CCCN2C1=O)NCCO	CendR NRP1 mod 20
O=C(C[C@H]1CC[C@H](NC(=O)Nc2cccc(F)c2)[C@H](CO)O1)NCC1CC1	none (no result: ALR inh, PDI turbidity, CendR NRP1 mod)
Cc1ccc(S(=O)(=O)N2CCN(C(=O)CCC(=O)Nc3ccc(F)cc3F)CC2)cc1	none (no result: ALR inh)
CN(C(=O)COC(=O)c1cnc(Cl)c(Cl)c1)C1CCCCC1	CendR NRP1 mod 24
COC(=O)C1CC2(C(=O)OC)CC(C(=O)OC)(CC(C(=O)OC)C2=O)C1=O (stereo unspecified)	CendR NRP1 mod 26 (no result: ALR inh)
CCN(CC)CCC(c1ccc(N(C)C)cc1)c1c(O)cc(OC)cc1OC (stereo unspecified)	ARNT TACC3 PPI 30, ALR inh 99 (no result: ERp5 inh)
C=CCOC(=O)C1=C(C)NC(=S)NC1/C=C/c1ccccc1 (stereo unspecified)	none (no result: ERp5 inh)
CN1CCN(c2nc(N3CCN(c4ccccc4)CC3)ncc2F)CC1	ALR inh 99.1 (no result: ERp5 inh, PglD inh)
N#Cc1ccc(-c2ccc([C@@H]3[C@@H](CO)N4C(=O)CN(C(=O)C5CCCC5)C[C@@H]34)cc2)cc1	none (no result: ARNT TACC3 PPI, ALR inh, PglD inh, PDI turbidity, CendR NRP1 mod)
CC1CCCCC1NC(=O)c1ccc(S(=O)(=O)NNC(=O)c2ccncc2)cc1 (stereo unspecified)	ALR inh 98.7
CC1(C)OC(=O)C(=CNc2cccc(O)c2)C(=O)O1	none
COc1ccc(C2CC(=O)c3c(O)cc(O)cc3O2)cc1O (stereo unspecified)	none (no result: ALR inh, PDI turbidity)
Cc1cc(=O)oc2cc3c(cc12)OCCN3	ALR inh 97 (no result: ERp5 inh)
CCN1C(=O)/C(=C2/SC(C)=C(C)N2CC)SC1=S	ALR inh 97 (no result: ERp5 inh)
CCOc1ccc(-c2nc(CSCC(=O)N3CCN(c4cccc(OC)c4)CC3)c(C)o2)cc1	ALR inh 99.5 (no result: PDI turbidity)
O=C(O)c1ccc(N=c2oc3cc(O)ccc3cc2C(=O)NCc2ccccc2)cc1	ALR inh 89.7 (no result: ARNT TACC3 PPI, PglD inh)
